The values below come from PubChem BioAssay.

The nature of experiment [1]: rapamycin-like changes in RPL19A-GFP expression – cell-based, S. cerevisiae, multiplex flow cytometry, primary screen (AID 1862; in the data active = percent of DMSO control GFP below about 86%;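 note: lower values mimic rapamycin by blocking the RPL19A rise seen in DMSO cells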). Conditions: S. cerevisiae RPL19A-GFP strain, flow cytometry fluorescence, 3 h; at 10 µM; stronger effect = lower value. On the technique in general: In flow cytometry, cells or beads pass a laser one at a time.
Experiment [2] in a line: TOR pathway GLN3 branch reporter MEP2-GFP changes – S. cerevisiae, multiplex flow cytometry, primary screen (AID 1867;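 active = GFP response, as percent of the DMSO control, above the screen-wide mean plus 3 SD, about 139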;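 note: median GFP channel fluorescence of barcode-gated MEP2-GFP cells measured by flow cytometry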). Conditions: S. cerevisiae MEP2-GFP strain, 3 h, at 10 µM, stronger effect = higher value, 100% means same as DMSO wells.
Experiment [3] is described as follows: TOR pathway RTG branch CIT2 reporter changes – S. cerevisiae, GFP fusion, multiplex flow cytometry, primary screen (AID 1870;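 active = percent response above a set limit, the screen-wide mean plus 3 SD, cut at about 130% in these data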;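 note: barcoded CIT2-GFP strain pooled with four other GFP strains with rapamycin as positive control; median GFP fluorescence per well over plate mean of DMSO wells so 100% = DMSO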). As to conditions: S. cerevisiae CIT2-GFP expression, 3 h, at 10 µM, stronger effect = higher value.
Experiment [4] can be described thus: TOR pathway LAP4-GFP level changes – S. cerevisiae, multiplex flow cytometry, primary screen (AID 1873;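 active = GFP signal, as percent of the solvent control, above the screen mean plus 3 SD, about 149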). As to conditions: S. cerevisiae LAP4-GFP expression, 3 h, at 10 µM, stronger effect = higher value.
Experiment [5] can be described thus: yeast AGP1-GFP level changes, GLN3 branch – cell-based, multiplex flow cytometry, S. cerevisiae, primary screen (AID 1887;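 active = GFP signal above the screen-wide mean plus 3 SD, that is over about 124.5% of the solvent control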;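 note: AGP1-GFP fusion strain of S. cerevisiae within a five-strain barcoded multiplex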). As to conditions: 3 h, at 10 µM, stronger effect = higher value.
Experiment [6] in a line: reduced mouse 2C T cell binding to pMHC/ICAM-1 vesicles – MLPCN validation set, flow cytometry, LFA-1/ICAM-1 modulator project, pilot screen (AID 2523;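 active = response below a set limit, under 55% cells CD8-positive and vesicle-bound, and CD8 cells' 90th-percentile brightness under 279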;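 for vesicle binding response: mean PE anti-B7-1 fluorescence of CD8+ cells relative to row control; 100% = QL9-loaded vesicles with DMSO vehicle in the same plate row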). As to conditions: 2C mouse CD8+ T cells, at 7 µM, stronger effect = lower value; double positive events: measured here: CD8+/vesicle+ event percentage.
The target of experiment [7] is Integrin beta-1 (Homo sapiens) + Integrin alpha-4 (Homo sapiens) (UniProt P13612+P05556). The experiment can be described thus: alpha4beta1 integrin LIBS antibody binding reduction – U937 cells, HUTS-21 mAb, flow cytometry, validation set, VLA-4 allosteric modulator project, pilot screen (AID 2674;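 active = inhibition above 50%, about 3 SD of the validation set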;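 note: antibody binding induced by the VLA-4 ligand LDV present at three times its Kd; 0% = LDV ligand with antibody and no compound and 100% = antibody without LDV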). Conditions: HUTS-21 LIBS mAb binding, at 6.7 µM, stronger effect = higher value, binding induced by LDV ligand.
Integrin beta-1 (Homo sapiens) + Integrin alpha-4 (Homo sapiens), sequence (P05556 whole entry, looked up): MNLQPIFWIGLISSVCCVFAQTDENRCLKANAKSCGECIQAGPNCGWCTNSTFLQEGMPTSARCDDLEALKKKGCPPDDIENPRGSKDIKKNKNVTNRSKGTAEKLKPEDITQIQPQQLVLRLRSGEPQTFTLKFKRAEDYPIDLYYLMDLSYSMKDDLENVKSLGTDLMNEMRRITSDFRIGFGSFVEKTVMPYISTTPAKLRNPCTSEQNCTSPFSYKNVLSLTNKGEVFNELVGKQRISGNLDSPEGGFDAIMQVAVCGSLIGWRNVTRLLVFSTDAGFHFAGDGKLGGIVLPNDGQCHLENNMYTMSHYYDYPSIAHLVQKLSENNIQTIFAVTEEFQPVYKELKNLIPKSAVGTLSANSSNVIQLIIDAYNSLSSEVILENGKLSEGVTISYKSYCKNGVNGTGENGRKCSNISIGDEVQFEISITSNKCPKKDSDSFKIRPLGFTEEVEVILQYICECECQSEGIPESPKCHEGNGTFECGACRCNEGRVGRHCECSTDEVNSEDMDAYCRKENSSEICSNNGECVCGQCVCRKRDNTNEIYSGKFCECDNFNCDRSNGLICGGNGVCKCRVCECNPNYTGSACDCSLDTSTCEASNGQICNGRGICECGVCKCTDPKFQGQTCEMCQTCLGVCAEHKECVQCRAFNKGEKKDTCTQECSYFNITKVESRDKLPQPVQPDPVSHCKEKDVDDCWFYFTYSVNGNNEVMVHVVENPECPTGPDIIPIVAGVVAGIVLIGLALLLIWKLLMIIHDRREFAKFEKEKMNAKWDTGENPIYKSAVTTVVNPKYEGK
Integrin beta-1 (Homo sapiens) + Integrin alpha-4 (Homo sapiens), sequence (P13612 whole entry, looked up): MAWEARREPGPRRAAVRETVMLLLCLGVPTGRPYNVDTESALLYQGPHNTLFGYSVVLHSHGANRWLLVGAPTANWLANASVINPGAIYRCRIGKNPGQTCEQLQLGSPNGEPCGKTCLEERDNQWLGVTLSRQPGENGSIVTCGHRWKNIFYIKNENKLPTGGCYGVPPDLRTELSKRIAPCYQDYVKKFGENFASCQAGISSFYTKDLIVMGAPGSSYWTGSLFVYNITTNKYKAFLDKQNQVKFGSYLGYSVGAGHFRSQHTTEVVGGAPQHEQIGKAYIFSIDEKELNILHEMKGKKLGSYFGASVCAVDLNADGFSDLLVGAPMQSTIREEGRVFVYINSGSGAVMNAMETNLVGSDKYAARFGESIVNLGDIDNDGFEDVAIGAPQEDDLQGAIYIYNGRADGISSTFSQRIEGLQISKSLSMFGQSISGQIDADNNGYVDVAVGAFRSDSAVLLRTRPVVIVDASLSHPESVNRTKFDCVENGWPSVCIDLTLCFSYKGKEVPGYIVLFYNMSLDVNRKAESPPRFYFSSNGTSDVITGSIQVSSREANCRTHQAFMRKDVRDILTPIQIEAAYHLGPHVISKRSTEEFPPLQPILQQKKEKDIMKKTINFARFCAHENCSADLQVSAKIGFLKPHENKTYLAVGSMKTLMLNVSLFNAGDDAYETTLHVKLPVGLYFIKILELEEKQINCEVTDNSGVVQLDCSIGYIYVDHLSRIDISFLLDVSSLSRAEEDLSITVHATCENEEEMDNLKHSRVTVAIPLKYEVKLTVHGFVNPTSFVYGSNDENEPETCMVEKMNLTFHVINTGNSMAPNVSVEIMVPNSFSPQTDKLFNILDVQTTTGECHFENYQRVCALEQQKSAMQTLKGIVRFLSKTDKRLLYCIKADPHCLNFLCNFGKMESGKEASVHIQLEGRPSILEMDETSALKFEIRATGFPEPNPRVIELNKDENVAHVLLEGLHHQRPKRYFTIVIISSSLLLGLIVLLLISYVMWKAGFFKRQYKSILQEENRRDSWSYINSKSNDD

The nature of experiment [8]: calorie-restriction mimetic ROS inhibitors, yeast – validation compound set, pilot screen (AID 2706;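 active = superoxide response below 65% of plate, a cut near 3 SD across the whole screen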;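 note: yeast exposed to compound for one week at 30 degrees C before staining; 100% = mean of all compound wells on the same plate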). As to conditions: S. cerevisiae aging, superoxide DHE fluorescence; at 10 µM; stronger effect = lower value.
In experiment [9] the target is Beta-adrenergic receptor kinase 1 (Homo sapiens) (UniProt P25098). The experiment is described as follows: GRK2 binders displacing RNA aptamer, biochemical, validation, human GRK2, bead flow cytometry (AID 488806;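 active = aptamer binding inhibition above 30%, about 3 SD of noise from non-fluorescent compounds; inactive = inhibition at or below 30%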). As to conditions: bead-bound GRK2, FAM-aptamer displacement, at 10 µM, stronger effect = higher value.
Beta-adrenergic receptor kinase 1 (Homo sapiens), sequence (P25098 whole entry, looked up): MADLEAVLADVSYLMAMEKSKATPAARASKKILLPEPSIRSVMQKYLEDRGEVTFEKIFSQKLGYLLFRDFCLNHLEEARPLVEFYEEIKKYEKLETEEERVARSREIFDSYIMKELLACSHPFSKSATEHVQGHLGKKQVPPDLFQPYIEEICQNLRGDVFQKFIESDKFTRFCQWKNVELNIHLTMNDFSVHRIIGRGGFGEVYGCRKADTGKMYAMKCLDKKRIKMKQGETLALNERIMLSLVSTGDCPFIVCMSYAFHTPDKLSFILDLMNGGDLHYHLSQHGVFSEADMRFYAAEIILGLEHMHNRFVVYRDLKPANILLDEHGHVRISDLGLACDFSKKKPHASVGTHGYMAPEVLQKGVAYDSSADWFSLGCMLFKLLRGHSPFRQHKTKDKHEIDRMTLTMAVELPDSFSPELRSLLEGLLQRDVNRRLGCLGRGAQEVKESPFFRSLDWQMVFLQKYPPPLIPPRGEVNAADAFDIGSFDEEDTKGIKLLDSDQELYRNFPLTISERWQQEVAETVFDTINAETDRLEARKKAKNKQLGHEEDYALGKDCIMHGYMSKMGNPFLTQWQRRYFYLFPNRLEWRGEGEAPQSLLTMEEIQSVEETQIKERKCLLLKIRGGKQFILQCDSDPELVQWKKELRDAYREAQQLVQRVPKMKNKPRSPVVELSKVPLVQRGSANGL
The target of experiment [10] is Beta-2 adrenergic receptor (Homo sapiens) (UniProt P07550). The experiment can be described thus: agonist-induced loss of surface beta2AR – cell-based, FAP fluorogen, flow cytometry, validation set, pilot screen (AID 504459;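 active = percent response above 42, roughly 3 SD of non-fluorescent test compounds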;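 note: agonist-driven loss of surface beta2AR via internalization measured by FAP dye flow cytometry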). Conditions: Am2.2-beta2AR cells, at 10 µM, stronger effect = higher value.
Beta-2 adrenergic receptor (Homo sapiens), sequence (P07550 whole entry, looked up): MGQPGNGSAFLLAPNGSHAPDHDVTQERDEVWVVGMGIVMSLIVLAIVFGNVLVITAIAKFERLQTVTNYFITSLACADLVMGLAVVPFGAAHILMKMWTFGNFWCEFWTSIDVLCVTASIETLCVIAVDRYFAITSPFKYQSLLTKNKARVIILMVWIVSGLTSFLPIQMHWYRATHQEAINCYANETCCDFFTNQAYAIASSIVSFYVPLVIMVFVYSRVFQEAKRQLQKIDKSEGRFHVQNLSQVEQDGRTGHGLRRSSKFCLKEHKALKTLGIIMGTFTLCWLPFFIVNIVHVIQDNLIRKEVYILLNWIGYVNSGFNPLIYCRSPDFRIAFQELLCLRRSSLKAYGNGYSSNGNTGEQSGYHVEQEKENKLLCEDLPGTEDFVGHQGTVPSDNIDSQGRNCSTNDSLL
Experiment [11] concerns the target AP-2 complex subunit beta (Homo sapiens) (UniProt P63010). The experiment can be described thus: beta-arrestin/AP2 interaction blockers – biochemical, validation set, GST-AP2 beads, flow cytometry, pilot screen (AID 504541;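 active = inhibition above 54%, about 3 SD of non-fluorescent compounds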;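 note: AP2 carries R879A mutation and is captured from E. coli lysate; bead-bound FITC arrestin peptide fluorescence measuring arrestin peptide binding to AP2; 0% = DMSO wells and 100% = excess unlabeled arrestin peptide control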). As to conditions: FITC arrestin peptide, at 10 µM, stronger effect = higher value, AP2 beta2 appendage fragment, R879A mutant.
Experiment [12] is described as follows: cytosolic pH regulators acting via V-ATPase – S. cerevisiae, pHLuorin, HTS validation (AID 504600; in the data active = response above about 15%;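 note: plate controls were DMSO for no effect and reference compound for full effect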). Conditions: V-ATPase proton transport, at 10 µM, stronger effect = higher value.
Experiment [13] deals with anti-desmoglein-3 scFv antibody binding to human DSG3. The experiment is described as follows: blockers of pathogenic pemphigus antibody–desmoglein-3 binding – biochemical, validation compound set, bead-based, flow cytometry, pilot screen (AID 588368).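 Note: signal is the median channel fluorescence of bead-bound GFP antibody.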 Conditions: Protein G beads, DSG3-Fc, scFv-GFP binding, at 10 µM, stronger effect = lower value.
The nature of experiment [14]: Nile Red efflux blockade in pump-expressing yeast – validation compound set, multiplex, phenotypic, pilot screen (AID 588506;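 active = efflux inhibition above 0.42, the validation set average plus 4 SD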;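 note: Nile Red retained in cells so higher fluorescence means more efflux inhibition; 0 = negative control wells and 1 = enniatin B 25 µM full block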). Conditions: S. cerevisiae pump-expressing triplex, Nile Red efflux flow cytometry; at 10 µM; stronger effect = higher value; the pumps come from Candida albicans.
Experiment [15] deals with ATP-binding cassette sub-family B member 6 (Homo sapiens) (UniProt Q9NP58). The experiment can be described thus: blockers of ABCB6-driven porphyrin uptake – K562-ABCB6 cells, flow cytometry, validation set, pilot screen (AID 588550;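 active = inhibition above the screen-wide mean plus 3 SD, about 51%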;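 note: 0% = DMSO wells and 100% = benzethonium chloride 70 µM positive control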). Conditions: K562-ABCB6 porphyrin accumulation, 1 h, at 10 µM, stronger effect = higher value.
ATP-binding cassette sub-family B member 6 (Homo sapiens), sequence (Q9NP58 whole entry, looked up): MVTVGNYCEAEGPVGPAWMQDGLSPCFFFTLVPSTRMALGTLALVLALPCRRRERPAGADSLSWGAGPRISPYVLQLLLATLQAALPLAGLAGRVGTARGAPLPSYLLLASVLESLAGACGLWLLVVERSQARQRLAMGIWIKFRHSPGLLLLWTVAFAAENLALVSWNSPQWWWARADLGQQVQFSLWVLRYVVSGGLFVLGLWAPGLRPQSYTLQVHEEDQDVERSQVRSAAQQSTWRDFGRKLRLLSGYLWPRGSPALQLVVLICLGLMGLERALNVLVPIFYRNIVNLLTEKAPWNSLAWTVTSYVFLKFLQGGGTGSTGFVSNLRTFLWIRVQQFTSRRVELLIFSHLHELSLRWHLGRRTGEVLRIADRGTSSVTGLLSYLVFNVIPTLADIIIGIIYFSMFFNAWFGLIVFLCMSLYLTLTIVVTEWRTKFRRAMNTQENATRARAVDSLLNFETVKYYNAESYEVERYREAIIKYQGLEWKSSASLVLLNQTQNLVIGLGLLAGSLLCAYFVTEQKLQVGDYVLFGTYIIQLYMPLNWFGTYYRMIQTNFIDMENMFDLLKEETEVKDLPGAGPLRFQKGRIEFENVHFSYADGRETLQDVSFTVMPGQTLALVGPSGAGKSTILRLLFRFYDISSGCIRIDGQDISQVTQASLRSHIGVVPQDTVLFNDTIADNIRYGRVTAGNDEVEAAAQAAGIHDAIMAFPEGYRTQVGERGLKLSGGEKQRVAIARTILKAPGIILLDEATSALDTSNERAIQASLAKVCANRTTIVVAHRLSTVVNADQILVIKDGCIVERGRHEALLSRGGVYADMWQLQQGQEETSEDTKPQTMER
The nature of experiment [16]: AML differentiation inducers, ER-HoxA9 marrow cells – cell-based, GFP/MAC1 double positive, flow cytometry, validation set, primary screen (AID 588685;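 active = differentiation response of at least 50%, scaled between solvent and reference control, from cells with both markers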;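 note: compound exposure lasts four days before antibody staining and flow analysis; 0% = DMSO wells and 100% = 5 µM fulvestrant positive control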). As to conditions: stronger effect = higher value, normalized: vehicle 0, fulvestrant 100.

By inhibition is commonly meant the relative decrease from the control value, in per cent.

Results filed as inconclusive are left out. Calls of active or inactive are those of the source.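 Rule for the calls, unless noted: active = binding below the plate cutoff, the plate median minus 3 SD, with a reading above zero; inconclusive = below the plate cutoff but reading exactly zero; inactive = the rest.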

AP-2 complex subunit beta (Homo sapiens), sequence (P63010 whole entry, looked up, the tested form may be a part, one chain of several): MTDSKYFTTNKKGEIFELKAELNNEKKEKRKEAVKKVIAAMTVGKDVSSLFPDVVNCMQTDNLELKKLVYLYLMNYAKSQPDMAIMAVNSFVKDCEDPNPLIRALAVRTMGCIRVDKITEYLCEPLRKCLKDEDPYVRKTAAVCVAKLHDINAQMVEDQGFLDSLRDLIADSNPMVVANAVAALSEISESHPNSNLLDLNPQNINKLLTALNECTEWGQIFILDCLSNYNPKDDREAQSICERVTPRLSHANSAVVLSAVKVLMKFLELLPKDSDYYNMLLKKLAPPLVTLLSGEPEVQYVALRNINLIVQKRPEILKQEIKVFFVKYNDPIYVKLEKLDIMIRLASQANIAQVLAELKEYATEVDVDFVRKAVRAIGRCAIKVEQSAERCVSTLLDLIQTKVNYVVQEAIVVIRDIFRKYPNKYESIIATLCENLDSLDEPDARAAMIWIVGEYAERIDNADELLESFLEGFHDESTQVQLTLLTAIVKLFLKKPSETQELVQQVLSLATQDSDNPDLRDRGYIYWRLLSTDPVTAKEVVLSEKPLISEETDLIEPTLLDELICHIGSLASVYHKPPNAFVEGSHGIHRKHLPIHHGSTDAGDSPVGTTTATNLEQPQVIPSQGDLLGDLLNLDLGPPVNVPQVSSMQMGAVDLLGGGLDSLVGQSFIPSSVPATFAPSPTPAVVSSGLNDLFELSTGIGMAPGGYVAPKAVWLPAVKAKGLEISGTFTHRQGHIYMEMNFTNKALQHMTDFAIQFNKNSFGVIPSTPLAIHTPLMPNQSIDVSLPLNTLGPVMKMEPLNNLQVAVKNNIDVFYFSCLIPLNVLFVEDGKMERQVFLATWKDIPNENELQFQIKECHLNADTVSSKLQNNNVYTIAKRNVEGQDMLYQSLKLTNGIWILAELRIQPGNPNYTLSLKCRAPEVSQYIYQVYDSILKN

As to `COC1CCN(Cc2cn(Cc3ccccc3)nc2-c2cc3ccccc3o2)CC1`, in experiment [1], the percent of DMSO control GFP is 105% (inactive). The GFP response vs DMSO in experiment [2] is 93% (inactive); in experiment [4], 89.4% (inactive). In experiment [3], the percent response of DMSO control was 102% (inactive). The GFP response, % of DMSO in experiment [5] is 98.9% (inactive). The same compound showed a double positive events in experiment [6] of 61.8%. Also, the vesicle binding response in experiment [6] is 243% (inactive). For the same compound, the values for the inhibition in [7], in experiment [11] and in experiment [15] were 22.4% (inactive), 9.94% (inactive) and 12% (inactive), respectively. Also, in experiment [8], the superoxide response (% of plate) is 104% (inactive). Moreover, the aptamer binding inhibition in experiment [9] was 0% (inactive). In addition, the response is 8.96% (inactive) in experiment [10] and -0.82% (inactive) in experiment [12]. For the same compound, the binding (% of control) in experiment [13] is 105% (inactive). Besides, the efflux inhibition (fraction of control) in [14] was -0.14 (inactive). The differentiation response in experiment [16] is -9.53% (inactive).

In the case of `O=C1[C@@H]2[C@H](Cc3ccc(O)cc3)N[C@]3(C(=O)Nc4ccccc43)[C@@H]2C(=O)N1c1ccc(F)cc1`, the percent of DMSO control GFP in [1] is 106% (inactive). Further, the GFP response vs DMSO in [2] is 103% (inactive); in [4], 90.1% (inactive). In experiment [3], the percent response of DMSO control is 100% (inactive). In experiment [5], the GFP response, % of DMSO is 91.9% (inactive). Moreover, the double positive events in [6] came out at 61.1%. In addition, the vesicle binding response in experiment [6] is 1070% (inactive). In addition, the values for the inhibition in experiment [7], in experiment [11] and in experiment [15] were 14.1% (inactive), 3.35% (inactive) and 0% (inactive), respectively. The superoxide response (% of plate) in [8] is 90% (inactive). Moreover, the aptamer binding inhibition in experiment [9] is 2% (inactive). For the same compound, the response in experiment [10] is -3.4% (inactive); in experiment [12], -0.08% (inactive). Moreover, the binding (% of control) in experiment [13] is 92.2% (inactive). In experiment [14], the efflux inhibition (fraction of control) is 0.3 (inactive). In addition, in experiment [16], the differentiation response is 6.11% (inactive).

In the case of `Nc1c(C(=O)c2ccccc2)oc2ccccc12`, the percent of DMSO control GFP in experiment [1] was 101% (inactive). Besides, the GFP response vs DMSO in experiment [2] is 96.2% (inactive); in experiment [4], 93.3% (inactive). Further, the percent response of DMSO control in experiment [3] was 100% (inactive). The GFP response, % of DMSO in experiment [5] was 74.2% (inactive). The compound further registered a double positive events in experiment [6] of 66%. Besides, in experiment [6], the vesicle binding response was 198% (inactive). Further, the figures for the inhibition in experiment [7], in [11] and in experiment [15] were -2.53% (inactive), -8.74% (inactive) and -18% (inactive), respectively. Also, the superoxide response (% of plate) in [8] was 89.5% (inactive). Moreover, the aptamer binding inhibition in experiment [9] was -1% (inactive). For the same compound, the figures for the response in experiment [10] and in [12] were -9.17% (inactive) and 1.23% (inactive), respectively. For the same compound, the binding (% of control) in experiment [13] is 86.9% (inactive). The efflux inhibition (fraction of control) in experiment [14] is -0.32 (inactive). Moreover, in experiment [16], the differentiation response is 24.7% (inactive).

In the case of `CC(=O)NC(NC(=S)N1CCCCCC1)C(Cl)(Cl)Cl` (stereo not drawn), the percent of DMSO control GFP in experiment [1] is 102% (inactive). Also, the GFP response vs DMSO in experiment [2] is 104% (inactive); in experiment [4], 95.3% (inactive). Further, the percent response of DMSO control in [3] was 98.9% (inactive). The GFP response, % of DMSO in [5] was 99.5% (inactive). In addition, the double positive events in experiment [6] worked out at 64.5%. Further, in [6], the vesicle binding response is 126% (inactive). In addition, the inhibition in experiment [7] is -20.2% (inactive); in experiment [11], -7.04% (inactive); in [15], -1% (inactive). Further, the superoxide response (% of plate) in experiment [8] is 104% (inactive). The aptamer binding inhibition in [9] was 0% (inactive). Besides, the response in experiment [10] is 2.95% (inactive); in [12], 0.33% (inactive). In addition, in experiment [13], the binding (% of control) was 94.8% (inactive). For the same compound, the efflux inhibition (fraction of control) in experiment [14] was 0.05 (inactive). For the same compound, the differentiation response in [16] is 6.11% (inactive).
